Measurements from PubChem BioAssay AID1159580 (chemical genetic matrix, 2015).
In all, about 5,500 compounds went through this assay and about 2,000 (36%) were called active. About 18% were inconclusive and are not listed. This is one part of the list. Unmarked numbers belong to inactive results. Cut-off read from the data, not from the text of the source: active = normalized growth mostly below about 0.91 (no sharp cut-off); inconclusive = no clear call, values can overlap the other calls; inactive = mostly above about 0.92.

Assay: chemical genetic growth profiling, strain panel (AID 1159580);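 note: tested at 20 µM; growth read once vehicle control cultures reached saturation at 30 °C; 1 = growth at the plate median or of vehicle wells; lower values mean less growth of the strain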
Conditions: growth OD
[1] = S. cerevisiae deletion strains, locus YAL013W, strain DEP1, hits give low values
[2] = S. cerevisiae deletion strains, locus YBR229C, strain ROT2, hits give low values
[3] = S. cerevisiae deletion strains, locus YDL101C, strain DUN1, hits give low values
[4] = S. cerevisiae deletion strains, locus YDR150W, strain NUM1, hits give low values
[5] = S. cerevisiae deletion strains, locus YEL061C, strain CIN8, hits give low values
[6] = S. cerevisiae deletion strains, locus YGR078C, strain PAC10, hits give low values
[7] = S. cerevisiae deletion strains, locus YHR030C, strain SLT2, hits give low values
[8] = S. cerevisiae deletion strains, locus YHR087W, strain rtc3, hits give low values
[9] = S. cerevisiae deletion strains, locus YJL187C, strain SWE1, hits give low values
[10] = S. cerevisiae deletion strains, locus YJR043C, strain POL32, hits give low values
[11] = S. cerevisiae deletion strains, locus YJR075W, strain HOC1, hits give low values
[12] = S. cerevisiae deletion strains, locus YLR039C, strain RIC1, hits give low values
[13] = S. cerevisiae deletion strains, locus YLR058C, strain SHM2 (second series), hits give low values
[14] = S. cerevisiae deletion strains, locus YLR085C, strain ARP6, hits give low values
[15] = S. cerevisiae deletion strains, locus YLR262C, strain YPT6, hits give low values
[16] = S. cerevisiae deletion strains, locus YML094W, strain GIM5, hits give low values
[17] = S. cerevisiae deletion strains, locus YMR219W, strain ESC1, hits give low values
[18] = S. cerevisiae deletion strains, locus YMR263W, strain SAP30, hits give low values
[19] = S. cerevisiae deletion strains, locus YNL153C, strain GIM3, hits give low values
[20] = S. cerevisiae deletion strains, locus YNL298W, strain CLA4 (second series), hits give low values
[21] = S. cerevisiae deletion strains, locus YNL322C, strain KRE1, hits give low values
[22] = S. cerevisiae deletion strains, locus YNR030W, strain Alg12, hits give low values
[23] = S. cerevisiae deletion strains, locus YPL055C, strain LGE1, hits give low values
[24] = S. cerevisiae deletion strains, locus YPL241C, strain CIN2, hits give low values
[25] = S. cerevisiae deletion strains, locus YPR135W, strain CTF4, hits give low values
[26] = S. cerevisiae strains, strain wild type, hits give low values
[27] = S. cerevisiae deletion strains, locus YCL061C, strain MRC1, hits give low values
[28] = S. cerevisiae deletion strains, locus YOL006C, strain TOP1, hits give low values

## CC(=O)/C(=C\N(C)C)Sc1nnc(C(F)(F)F)n1C
[1]
  normalized growth: 1.06
[2]
  normalized growth: 1.03
[3]
  normalized growth: 0.968
[4]
  normalized growth: 1.02
[5]
  normalized growth: 1.01
[6]
  normalized growth: 1.01
[7]
  normalized growth: 1.06
[8]
  normalized growth: 1.04
[9]
  normalized growth: 0.998
[10]
  normalized growth: 1.01
[11]
  normalized growth: 0.987
S. cerevisiae deletion strains, locus YKL190W, strain CNB1, hits give low values
  normalized growth: 0.993
[12]
  normalized growth: 1.05
[13]
  normalized growth: 1
[14]
  normalized growth: 1.16
[15]
  normalized growth: 1.01
[16]
  normalized growth: 1.06
[17]
  normalized growth: 1.02
[18]
  normalized growth: 1.01
S. cerevisiae deletion strains, locus YNL128W, strain TEP1, hits give low values
  normalized growth: 1.01
[19]
  normalized growth: 1.02
[20]
  normalized growth: 1.03
[21]
  normalized growth: 1
[22]
  normalized growth: 1.02
[23]
  normalized growth: 1.09
[24]
  normalized growth: 1.1
[25]
  normalized growth: 1.21
[26]
  normalized growth: 1.01

## CC(=O)/C(=C\N(C)C)Sc1ccc(Cl)cc1
[1]
  normalized growth: 0.883 (active)
[2]
  normalized growth: 0.82 (active)
[27]
  normalized growth: 0.838 (active)
[3]
  normalized growth: 0.897 (active)
S. cerevisiae deletion strains, locus YDL134C, strain PPH21, hits give low values
  normalized growth: 0.976
[4]
  normalized growth: 0.859
[5]
  normalized growth: 0.989
[6]
  normalized growth: 0.817 (active)
[7]
  normalized growth: 1.02
[8]
  normalized growth: 0.832 (active)
[10]
  normalized growth: 0.888 (active)
[11]
  normalized growth: 0.776 (active)
[12]
  normalized growth: 0.876
[13]
  normalized growth: 0.817 (active)
[14]
  normalized growth: 1.12
[15]
  normalized growth: 0.873
[16]
  normalized growth: 1.07
[17]
  normalized growth: 0.86 (active)
[18]
  normalized growth: 0.839 (active)
[19]
  normalized growth: 0.793 (active)
[20]
  normalized growth: 1.03
[21]
  normalized growth: 0.819 (active)
[22]
  normalized growth: 1.03
[28]
  normalized growth: 1.09
[23]
  normalized growth: 0.933
[24]
  normalized growth: 0.937
[25]
  normalized growth: 1.29
[26]
  normalized growth: 0.975

## Cc1c(-n2cccc2)cc2c(c1[N+](=O)[O-])C(C)(C)CC2(C)C
[1]
  normalized growth: 1.01
[2]
  normalized growth: 1.01
[27]
  normalized growth: 1.01
[3]
  normalized growth: 1.02
[4]
  normalized growth: 1.02
[5]
  normalized growth: 1
[6]
  normalized growth: 1.02
[7]
  normalized growth: 1.05
[8]
  normalized growth: 1.01
[9]
  normalized growth: 1.02
[10]
  normalized growth: 1.01
[11]
  normalized growth: 1.05
[12]
  normalized growth: 1.06
[13]
  normalized growth: 0.994
[14]
  normalized growth: 1.01
[15]
  normalized growth: 1.07
[16]
  normalized growth: 1.02
[17]
  normalized growth: 1.02
[18]
  normalized growth: 1
[19]
  normalized growth: 0.998
[20]
  normalized growth: 1.04
[21]
  normalized growth: 1.02
[22]
  normalized growth: 1.01
[28]
  normalized growth: 1.03
[23]
  normalized growth: 1
[24]
  normalized growth: 1
[25]
  normalized growth: 1.04
